Screening data deposited in PubChem by several laboratories.
APOBEC3A inh – blocks human APOBEC3A ssDNA deamination. recombinant A3A, FAM/TAMRA ssDNA deamination fluorescence. inhibition, % at 20 µM. 330,000 tested, 0.41% active. AID 493011;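 active = at least 40% inhibition at 20 µM here, with at most 30% in a related deaminase screen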;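 note: plate controls were A3A with DMSO for no effect and wells lacking A3A enzyme for full effect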
Target sequence (P31941 whole entry, looked up): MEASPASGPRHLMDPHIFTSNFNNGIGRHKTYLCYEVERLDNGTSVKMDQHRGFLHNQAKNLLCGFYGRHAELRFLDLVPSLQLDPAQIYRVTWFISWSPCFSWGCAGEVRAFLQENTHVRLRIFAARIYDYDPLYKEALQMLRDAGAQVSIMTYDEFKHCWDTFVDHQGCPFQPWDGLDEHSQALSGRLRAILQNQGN
GRK2 aptamer HTS – human GRK2 inhibition via aptamer displacement | 330,000 tested, 0.59% active | bead flow cytometry, FAM-aptamer displacement from GRK2 | inhibition of aptamer binding, % at 10 µM | P25098 | AID 488847;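 active = inhibition of aptamer binding above 40%, roughly 3 SD of noise, on plates passing a quality check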;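 note: median bead fluorescence of bound FAM aptamer so fluorescent compounds give negative values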
VLA-4 inh – inhibition in a human VLA-4 binding assay | AID 2557 | 330,000 tested, 0.2% active | VLA-4 expressing cells, ligand binding flow cytometry | inhibition, % (about 7 µM as worked out from the volumes in the protocol); in the data active = inhibition above about 50%
A3G deaminase – APOBEC3G (human) deaminase inhibition; inhibition, % at 20 µM; recombinant A3G, ssDNA deamination FAM/TAMRA fluorescence; 330,000 tested, 0.28% active;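 active = inhibition of at least 40% at 20 µM, with no more than 30% in the related APOBEC3A deaminase screen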;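 note: plate controls were DMSO wells with A3G for no effect and wells lacking A3G enzyme for full effect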
Target sequence (Q9HC16 whole entry, looked up): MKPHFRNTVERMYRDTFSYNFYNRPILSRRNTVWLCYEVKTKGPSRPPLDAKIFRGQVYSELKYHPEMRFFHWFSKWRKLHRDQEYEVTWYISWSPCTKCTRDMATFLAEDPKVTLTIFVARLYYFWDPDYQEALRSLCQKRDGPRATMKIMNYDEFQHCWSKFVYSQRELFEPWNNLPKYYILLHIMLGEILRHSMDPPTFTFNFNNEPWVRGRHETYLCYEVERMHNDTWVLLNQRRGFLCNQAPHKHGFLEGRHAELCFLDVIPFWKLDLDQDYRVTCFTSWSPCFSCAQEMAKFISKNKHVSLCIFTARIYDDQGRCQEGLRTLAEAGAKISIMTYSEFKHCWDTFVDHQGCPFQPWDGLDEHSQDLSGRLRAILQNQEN
APOBEC3A confirm – APOBEC3A (human) deaminase inhibition, confirmed; inhibition, % at 20 µM; 1,400 tested, 63% active; shares compounds with APOBEC3A inh; AID 493151; recombinant A3A, ssDNA deaminase UDG fluorescence assay;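 active = inhibition reaching a set limit, 80% of the first screen's cutoff, at 20 µM in any replicate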;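 note: plate controls were DMSO wells with A3A for no effect and wells lacking A3A enzyme for full effect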
UDG A3A counter – UDG inhibition in APOBEC3A counter-screen | shares compounds with APOBEC3A inh | UDG counterscreen, FAM/TAMRA uracil oligo fluorescence | inhibition, % at 20 µM | 1,000 tested, under 10 active | AID 504714; call rule not given here
The depositor's hits bear a star; i = inactive; · = no result given. A selection: hits, their analogues and other compounds. The true share with any hit is near 1.4%.

SMILES | APOBEC3A inh | GRK2 aptamer HTS | VLA-4 inh | A3G deaminase | APOBEC3A confirm | UDG A3A counter
COc1ccc(OCc2nn[nH]n2)cc1 | 56* | 2 | 4 | -1 | 19 | 2
CC(=O)Nc1ccc(S(=O)(=O)Nc2cccc(-n3cnnn3)c2)cc1 | -6 | 4 | 8 | -8 | · | ·
O=C(COC(=O)c1ccc(F)c(S(=O)(=O)N2CCOCC2)c1)Nc1ccc2[nH]c(=O)[nH]c2c1 | 42* | 0 | -22 | 15 | 42* | -2
COC(=O)C1=C(C)N(Cc2ccccc2)C(=NCC(C)C)N[C@H]1c1ccccc1 | 64* | 0 | -16 | 14 | 58* | -2
CS(=O)(=O)N(Cc1ccccc1)c1ccc(C(=O)Nc2ccccc2Sc2ccccc2)cc1 | 2 | 4 | -9 | 2 | · | ·
CCN1CCN(c2ccc(S(=O)(=O)N3CCCCC3)cc2NC(=O)c2ccc(OC(F)F)cc2)CC1 | 47* | 0 | -4 | 5 | 54* | 2
O=C(/C=C/c1ccco1)N1CCN(S(=O)(=O)c2cccc([N+](=O)[O-])c2)CC1 | 65* | 79* | 0 | 23 | 62* | 4
CC1CC(C)CN(C(=O)C(Cc2ccccc2)n2cccc2)C1 (stereo not drawn) | -5 | 0 | 6 | -5 | · | ·
CCCc1cc(=O)[nH]c(SCC(=O)c2cc(C)n(-c3cc(C)on3)c2C)n1 | -2 | 0 | 8 | -7 | · | ·
O=C(NCc1nnc(SCC(=O)N2CCCCC2)o1)c1ccc(F)cc1 | 0 | 0 | 6 | -3 | · | ·
CC(=O)c1c(COC(=O)c2cccnc2)nc2ccccc2[n+]1[O-] | 58* | 4 | 22 | 20 | 76* | 0
COc1cc(/C=C(/C#N)C(=O)NCCCc2ccccc2)ccc1OCC(=O)O | 40* | 0 | -5 | 11 | 67* | 1
CC[n+]1ccccc1/C=C/Nc1ccccc1 | 61* | 0 | 13 | 18 | 70* | 7
CCc1nc(SCC(=O)O)c(C#N)c2c1CCCC2 | 3 | 0 | 1 | -2 | · | ·
c1cc2c3c(cccc3c1)NC1(CCC3(CC1)Nc1cccc4cccc(c14)N3)N2 | 3 | 2 | 10 | 1 | · | ·
COc1ccc(C(=O)NNC(=O)CSc2nc(C(C)C)nc3ccccc23)cc1 | -4 | 0 | 6 | -7 | · | ·
COc1cccc(OC)c1C(=O)Nc1cccc2c1CCCC2 | 55* | 0 | 3 | -1 | -3 | 1
CCOC(=O)/C=C1\SCC(=O)N1CC(=O)NCCc1ccc(F)cc1 | 0 | 0 | -4 | -4 | · | ·
COCCCNC(=O)Cn1c(=O)oc2cc(S(=O)(=O)N3CC(C)CC(C)C3)ccc21 (stereo not drawn) | -7 | 3 | 17 | -5 | · | ·
CCOc1ccc(N(CC(=O)Nc2ccc(C)c(C)c2)S(C)(=O)=O)cc1 | 46* | 0 | 6 | 3 | 2 | ·
C[n+]1ccc(/C=C/c2ccc(Br)cc2)cc1 | 51* | 0 | 0 | 22 | 82* | -34
CC(=O)Nc1ccc(C=NNc2ccc([N+](=O)[O-])cc2S(=O)(=O)Nc2ccccc2C(=O)O)cc1 | -2 | 0 | 6 | -7 | · | ·
COc1cc(-c2noc(C)c2C(=O)NCCCN2CCCC2=O)cc(OC)c1OC | -2 | 3 | 3 | -7 | · | ·
CCn1c(N2CCN(CC(=O)c3c(C)n(C)c4ccccc34)CC2)nc2c1c(=O)[nH]c(=O)n2C | 49* | 1 | -25 | 11 | 20 | ·
COc1ccc(NC(=O)CN(C)CC(=O)N(C)C2(C#N)CCC(C)CC2)cc1 (stereo not drawn) | 44* | 4 | -7 | 9 | 33* | 3
SMILES | APOBEC3A inh | GRK2 aptamer HTS | VLA-4 inh | A3G deaminase | APOBEC3A confirm | UDG A3A counter
Cc1c(NS(=O)(=O)c2cc(C(=O)NC(C)c3ccccc3)ccc2Cl)c(=O)n(-c2ccccc2)n1C (stereo not drawn) | -2 | · | · | -10 | · | ·
CN(C)CCCN1C(=O)C(=O)/C(=C(/O)c2ccncc2)C1c1ccccc1 (stereo not drawn) | -14 | 0 | 6 | -5 | · | ·
COc1ccc2[nH]cc(CCn3ccc(O)c(C/C=C/c4ccccc4)c3=O)c2c1 | -5 | 3 | 10 | -6 | · | ·
CCOC(=O)c1c(NC(=O)Cn2nc(C(F)(F)F)cc2C)sc(C)c1C | 45* | 1 | 8 | -6 | 1 | 4
O=C1C2C(c3ccccc3)C=CC(c3ccccc3)C2C(=O)N1c1ccncc1 (stereo not drawn) | 4 | 0 | -3 | 5 | · | ·
COc1ccc(S(=O)(=O)/N=C2/NC(=O)/C(=C/c3ccco3)S2)cc1 | 46* | 4 | 14 | 21 | 24* | -5
COc1ccccc1NC(C)=[N+](C)CCNS(=O)(=O)c1ccc(Cl)cc1 | 56* | 9 | 5 | 16 | 79* | -2
COc1ccc(-c2ncncc2-c2csc(C)n2)c(O)c1 | -9 | 3 | -1 | -4 | · | ·
CCCCCNC(=O)CN(c1ccc2c(c1)OCO2)S(C)(=O)=O | -2 | 0 | 8 | -8 | · | ·
CCC[n+]1c2ccccc2cc2ccccc21 | 47* | 11 | -2 | 12 | 42* | -2
C[n+]1cccc(C(=O)NNC(=O)C23CC4CC(CC(C4)C2)C3)c1 | 82* | 0 | 0 | 21 | 69* | -3
COC(=O)c1ccccc1NC(=O)c1cc[n+](C)cc1 | 77* | 3 | -5 | 19 | 57* | -2
Cc1ccc(NC(=O)C2CCN(C(=O)c3ccccc3C)CC2)cc1 | -2 | 1 | 33 | -2 | · | ·
O=C(Nc1ccccc1C(=O)O)c1cncc(Br)c1 | 58* | 7 | -25 | 18 | 7 | ·
CC(C)CN(C(=O)CC(C)c1ccccc1)c1c(N)n(Cc2ccccc2)c(=O)[nH]c1=O (stereo not drawn) | 70* | 0 | -15 | 20 | 11 | ·
CCN(C(=O)CSc1nc2ccc(C)cc2[nH]1)C1CCS(=O)(=O)C1 (stereo not drawn) | -2 | 0 | 6 | -9 | · | ·
O=C(CN1C(=O)CCC1=O)Nc1nc(-c2nc3ccccc3s2)cs1 | 2 | 3 | 10 | -2 | · | ·
COC(=O)CCCCCCCCCC[N+]1(C)CCCCC1 | 44* | 0 | 26 | 22 | 85* | 2
O=C(COC(=O)CCCN1C(=O)c2cccc3cccc(c23)C1=O)Nc1cccc(Br)c1 | -1 | 2 | -1 | 0 | · | ·
COc1ccccc1N=Nc1[nH]c2ccc(C)cc2c1O | 66* | 2 | 6 | 6 | 53* | 0
Cc1ccc(S(=O)(=O)NCCC(=O)Nc2cccc(S(=O)(=O)N3CCCC3)c2)cc1C | 1 | 2 | 6 | 4 | · | ·
COc1ccc(CSCC(=O)N/N=C/c2ccc(OCC(=O)N3CCCCC3)cc2)cc1 | 52* | 0 | 8 | 22 | 52* | -2
CC(=O)Nc1ccc(NC(=O)C(C)OC(=O)c2cccc(S(=O)(=O)N3CCCCC3)c2)cc1 (stereo not drawn) | 2 | 4 | -21 | 1 | · | ·
N#CC1(NC(=O)COc2ccccc2[N+](=O)[O-])CCCCC1 | 48* | 0 | -8 | 3 | 22 | ·
